In PubChem BioAssay AID504905 (The Scripps Research Institute Molecular Screening Center, 2011):
The other results are listed elsewhere or left out. The source made the active and inactive calls. Rule as the data show it: active = activation above about 17%; inactive = the rest.

target: 5-hydroxytryptamine receptor 5A (Homo sapiens) (UniProt P47898); test: HTR5A agonists in cells, counter-screen for OPRM1-OPRD1 heterodimer agonist project, cell-based, luminescence (AID 504905); conditions: HTR5A agonist counterscreen, at 9.3 µM, hits give high values;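 also: 0% = vehicle-treated cells and 100% = reference agonist response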
Sequence (P47898 whole entry, looked up): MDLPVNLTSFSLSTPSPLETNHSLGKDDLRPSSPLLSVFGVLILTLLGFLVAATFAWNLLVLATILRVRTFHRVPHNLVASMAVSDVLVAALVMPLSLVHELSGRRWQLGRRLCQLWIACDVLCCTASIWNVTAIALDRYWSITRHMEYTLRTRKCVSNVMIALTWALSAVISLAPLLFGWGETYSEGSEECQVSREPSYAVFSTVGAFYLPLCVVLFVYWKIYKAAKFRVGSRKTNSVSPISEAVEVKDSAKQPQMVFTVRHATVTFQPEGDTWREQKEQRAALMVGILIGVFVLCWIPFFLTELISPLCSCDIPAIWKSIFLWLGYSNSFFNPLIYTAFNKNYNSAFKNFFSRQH

SMILES	activation
CCOC(=O)C1(CCc2ccccc2)CCN(Cc2ccco2)CC1	3.8% (inactive)
C[C@]12CC[C@H](O)C[C@H]1CC[C@@H]1C2CC[C@]2(C)[C@@H](C3=CC(=O)OC3)[C@@H](O)C[C@]12O (some centres undefined)	-0.48% (inactive)
CCC1(C)CC(CCNCc2ccc(N(C)C)cc2)(c2ccc(F)cc2)CCO1 (centres undefined)	0.44% (inactive)
COC1C(O)C(C)OC(OC2CCC3(C=O)C(CCC4C3CCC3(C)C(C5=CC(=O)OC5)CCC43O)C2)C1O (centres undefined)	13.7% (inactive)
